Compounds without any hit were thinned out: in the full panel of roughly 83,000, 20% have a hit.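 Method: cells in 96-well plates; compound added at one concentration; 48 h incubation; percent growth measured; values under 10 scored active.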 Unmarked numbers belong to inactive results. Active and inactive are the calls of the source.
What was measured:
Assay in all cases: NCI-60 one-dose screen, 48 h (100 = growth as untreated, 0 = no growth, -100 = all killed)
Settings in all cases: 10 µM
[1] = test system: SR leukemia
[2] = test system: RPMI-8226 leukemia
[3] = test system: OVCAR-8 ovarian
[4] = test system: OVCAR-5 ovarian
[5] = test system: OVCAR-4 ovarian
[6] = test system: SK-OV-3 ovarian
[7] = test system: IGROV1 ovarian
[8] = test system: OVCAR-3 ovarian
[9] = test system: HS 578T breast
[10] = test system: NCI/ADR-RES ovarian

SMILES	growth [1]	growth [2]	growth [3]	growth [4]	growth [5]	growth [6]	growth [7]	growth [8]	growth [9]	growth [10]
C=CCNC(=S)NN	54.6%	74.2%	71.2%	69.7%	96.8%	98.4%	45.3%	96.5%	89.5%	82.7%
CCOC(=O)/C(C#N)=C(/C)C1CC1	102%	98.4%	107%	105%	104%	111%	121%	101%	107%	111%
N#CN1CC[C@H](C(=O)Nc2ncc(-c3ccccc3)s2)C1	0.907% (active)	3.84% (active)	2.85% (active)	1.27% (active)	-6.05% (active)	5.15% (active)	11%	-32.5% (active)	-7.39% (active)	4.61% (active)
CC1=CSC2=NC(c3ccc(Cl)c(Cl)c3)=CC(c3ccc(Cl)cc3)N12 (stereo not given)	0.606% (active)	82.3%	29.1%	91.8%	62.5%	-19.9% (active)	-52% (active)	18%	-1.12% (active)	92.9%
O=C(O)c1ccccc1C(=O)c1cccc2c(F)cccc12	115%	104%	99%	110%	98.4%	109%	113%	117%	126%	104%
CCCCn1c(=O)[nH]c2c(c1=O)C(c1ccc(Cl)cc1)c1c([nH]c(=O)n(CCCC)c1=O)N2	106%	104%	99.5%	99.5%	102%	94.7%	102%	115%	106%	98.6%
CCOc1nc(-c2ccccc2)cc2c(O)c(C(=O)N/N=C/c3ccc(OC)cc3)[nH]c(=O)c12	112%	82.2%	109%	125%	98.3%	95.5%	82.3%	106%	96.8%	105%
CCCCCCCCCCCCCC[n+]1ccc(C)cc1	-38.2% (active)	-29.7% (active)	-19.1% (active)	3.81% (active)	7.84% (active)	-24.2% (active)	-79.5% (active)	-57.2% (active)	-22.6% (active)	66.6%
O=C(N/N=C\c1cc(Cl)ccc1O)c1ccncc1	26.8%	52.7%	44.5%	83.9%	31.4%	59.4%	33%	19.1%	125%	26.8%
O=C(O)CNS(=O)(=O)c1ccc(OCCOc2ccc(S(=O)(=O)NCC(=O)O)cc2)cc1	103%	109%	102%	104%	115%	103%	106%	103%	99.4%	103%
O=C(CCc1ccccc1)N1CCN(C(=O)CCc2ccccc2)CC1	94.3%	92.3%	96%	110%	101%	115%	99.7%	118%	100%	108%
O=[N+]([O-])C1CC2C=CC1C2 (stereo not given)	92.4%	111%	102%	104%	99.7%	102%	103%	91.6%	97.9%	95.6%
Cc1ccc(/C(CS(=O)(=O)c2ccc(C)cc2)=N\O)cc1	83.7%	96.6%	97.2%	90.9%	96.1%	112%	102%	118%	113%	106%
CC[C@@]1(C(N)=O)CC2C=CC1C2 (stereo not given in full)	85.8%	102%	106%	113%	114%	103%	123%	132%	118%	113%
CCOC(=O)CSC(=S)SCC(=O)OCC	84.8%	95.4%	93%	107%	97.4%	98.2%	117%	122%	106%	106%
CC(=O)/C(=C\c1ccc(Cl)cc1)c1ccccc1	6.01% (active)	19%	15.2%	51.5%	57.7%	39.1%	28.5%	-8.06% (active)	23.8%	30.7%
O=NN(CCCl)C(=O)NCc1ccc(-c2ccc(CNC(=O)N(CCCl)N=O)cc2)cc1	-5.09% (active)	93.5%	94%	115%	114%	95.8%	66.6%	115%	116%	100%
O=C1/C(=C/c2ccc(O)cc2)Oc2ccc(Cl)cc21	109%	119%	79.4%	106%	120%	111%	-27.4% (active)	92.9%	87.1%	87.3%
CCOC(=O)CNC(=O)Nc1ccc(Oc2ccc(NC(=O)NCC(=O)OCC)cc2)cc1	94.2%	99.9%	98.4%	112%	106%	104%	102%	107%	101%	101%
CCc1nn2c(-c3ccccc3)c(-c3cc(OC)c(OC)c(OC)c3)nc2s1	59.4%	60.2%	88.1%	98.5%	68.5%	102%	87.3%	92%	69.8%	77.1%
Cc1ccc(-n2c(-c3cc4c([nH]c5ccccc54)c(-c4cccc(O)c4)n3)n[nH]c2=S)cc1	-21.8% (active)	-14.1% (active)	0.787% (active)	50.1%	26.4%	-14.5% (active)	-3.48% (active)	-36.1% (active)	23.4%	61.7%
CCN(CC)c1ccc(/C=C/C2=[N+](C)c3ccccc3C2(C)C)c(C)c1	-14.6% (active)	-25.7% (active)	8.1% (active)	30.6%	18.4%	-6.99% (active)	31.8%	8.86% (active)	41.8%	33.4%
COc1ccccc1NC1=C(N2CCCCC2)C(=O)c2ccccc2C1=O	76.3%	40.2%	84.7%	96.2%	69.7%	102%	100%	87%	93.3%	87.3%
COc1cc(C(c2c[nH]c3ccccc23)N2CCCC2)ccc1OCc1ccccc1 (stereo not given)	34.9%	32.3%	80.4%	97.1%	91.8%	89.5%	48.1%	75.5%	57.2%	76.5%
COc1cc(Nc2ccnc(N3CCN(c4ccnc5cc(Cl)ccc45)CC3)n2)cc(OC)c1	-17% (active)	-27.6% (active)	1.09% (active)	30.8%	30.4%	6.6% (active)	3.24% (active)	15%	24.6%	7.19% (active)
CC1(C)CC(=O)c2c(nc3ccc(Cl)cc3c2-c2ccccc2)C1	69.5%	27.5%	94.6%	89.9%	98.8%	94.3%	75.5%	108%	158%	81.9%
Cc1ccc(/C=C2\CN(Cc3cn(CCNc4ccnc5cc(Cl)ccc45)nn3)C/C(=C\c3ccc(C)cc3)C2=O)cc1	-19.5% (active)	-30.2% (active)	8.83% (active)	-10.9% (active)	30.3%	8.53% (active)	28.3%	-50.6% (active)	13.9%	9.21% (active)
O=C(Nc1ccc(Oc2ccc(Nc3nc4ccccc4s3)cc2)cc1)Nc1ccc(Cl)c(Cl)c1	8.33% (active)	22.2%	32.6%	70.5%	24.9%	69%	39.4%	22.8%	61.9%	25.3%

— PubChem BioAssay (NCI)
